Inconclusive results are not listed. The source made the active and inactive calls. Calls come from the whole dose curve; as a rule, active = well fitted inhibition curve with a large enough effect; inconclusive = small, poorly fitted or top-dose-only effect; inactive = flat fitted curve, though single readings scatter.
What follows are molecules tested against Luciferin 4-monooxygenase (Photinus pyralis) (UniProt P08659) (assay: Counterscreen Assay for Enhancers of SMN2 Splice Variant Expression: Interaction with Luciferase Reporter for Further Probe SAR). Conditions: purified firefly luciferase, luminescence, 5 min; series mostly up to 57.5 µM.
Chain of Luciferin 4-monooxygenase (Photinus pyralis) (P08659 whole entry, looked up, canonical isoform): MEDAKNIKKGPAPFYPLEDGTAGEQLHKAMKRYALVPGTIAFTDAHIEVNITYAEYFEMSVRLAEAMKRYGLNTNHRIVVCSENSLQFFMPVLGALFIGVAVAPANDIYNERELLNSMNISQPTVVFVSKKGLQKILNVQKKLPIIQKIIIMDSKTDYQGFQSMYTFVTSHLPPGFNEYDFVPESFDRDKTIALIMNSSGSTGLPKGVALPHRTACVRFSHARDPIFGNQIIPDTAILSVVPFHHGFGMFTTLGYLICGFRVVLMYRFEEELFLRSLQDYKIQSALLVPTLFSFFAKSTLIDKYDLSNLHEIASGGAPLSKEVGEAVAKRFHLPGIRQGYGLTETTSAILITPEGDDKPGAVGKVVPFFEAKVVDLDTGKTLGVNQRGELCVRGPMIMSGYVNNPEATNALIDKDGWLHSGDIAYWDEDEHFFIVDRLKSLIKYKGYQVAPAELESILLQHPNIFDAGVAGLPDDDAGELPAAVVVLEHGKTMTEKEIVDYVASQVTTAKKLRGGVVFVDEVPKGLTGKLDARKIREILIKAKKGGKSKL
Excerpt: NIH Chemical Genomics Center [NCGC] NIH Molecular Libraries Probe Production centers Network [MLPCN] MLPCN Grant: R03 MH084179-01 Assay Submitter (PI): Elliot Androphy NCGC Assay Overview: Spinal muscular atrophy (SMA) is caused by insufficient levels of the survival motor neuron protein SMN. The SMN locus on chromosome 5q13 contains two inverted copies of SMN called SMN1 and SMN2 which are 99% identical at the amino acid level. SMN1 is a fully functional protein and SMN2 skips exon 7 90% of the time. Skipping of exon 7 produces non-functional protein product. 10% of the SMN2 protein includes exon 7 and is fully functional. In the SMA disease state, mutations in the SMN1 locus are the cause of the disease state. Because only 10% of SMN2 is of the fully functional form, it is not sufficient to overcome the deficiency produced by the loss of the SMN1 product. A therapy that either increases the amount of SMN2 product made increases the inclusion of exon 7 has been proposed for the treatment of SMA. We have designed an assay to identify small molecules that can increase the amount of functional SMN2 product by appending a luciferase reporter gene after the native SMN2 gene, such that inclusion of exon 7 in the expressed product places the luciferase sequence in frame, thus generating functional luciferase enzyme. One potential source of false positives in the primary screening assay is stabilization of the reporter luciferase via direct binding. This assay attempts to identify such compounds by screening directly for luciferase activity in the absence of the cellular system.
NCGC Assay Protocol Summary: The primary screen utilizes a luciferase reporter gene assay, combining the promoter and splicing based cassettes in tandem with the major portion of the native SMN1 cDNA, and then transfected into HEK293 cells. Compounds that modulate luciferase signal presumably modulate expression of […]. In this assay, we utilize purified firefly luciferase in lieu of a cellular reporter to identify compounds interacting directly with luciferase in the primary screen. Sequence, Parameter, Value, Description (1) Reagent, 2.5 uL, Enzyme in buffer (note A) (2) Compound, 23 nL, From stock solutions (3) Time, 5 minutes, Room temp (4) Reagent#2.5 ul, Luciferase detection reagent (note B) (5) Detector, 1 sec integrate, Luminescent read on Viewlux (note C) Sigma enzyme (1 mg) considered to be MW 61,000 diluted in 357 ul assay buffer to 50 uM stock. A - Enzyme and buffer consists of 50 mM Tris-acetate pH 7.6, 10 mM Mg acetate 0.05% BSA, 0.01% Tween and 5 nM firefly luciferase B - Detection reagent = britelite plus diluted 1:10 in PBS C - Viewlux settings were 1 second integration medium sensitivity Keywords: Spinal muscular atrophy, SMA, SMN2, high throughput screening, MLSMR, MLPCN, NIH Roadmap, qHTS and NCGC
With `CC(=O)N1CCN(c2nc(-c3ccc(Br)cc3)cs2)CC1` the Potency was 0.8 µM (active). For `CC(C)(C)OC(=O)NC1CCN(c2nc(-c3ccc(Br)cc3)cs2)CC1`, the Potency was “inactive”. `NC(=O)C1CCN(c2nc(-c3ccc(OC(F)(F)F)cc3)cs2)CC1` was tested, and the Potency was “inactive”. In the case of `O=C(O)C1CCN(c2ncc(-c3ccc4c(c3)OCCCO4)s2)CC1`, the Potency was 0.005 µM (active). `CC(=O)NC1CCN(c2nc(-c3ccc(Br)cc3)cs2)CC1` was tested, and the Potency was “inactive”. For `CN(C)C(=O)C1CCN(c2nc(-c3ccc(Br)cc3)cs2)CC1`, the Potency was 8 µM (active). In the case of `NC(=O)C1CCN(c2nc(-c3cccc4sc5ccccc5c34)cs2)CC1`, the Potency was 31.8 µM (active). With `NC(=O)C1CCN(c2nnc(-c3ccc(Br)cc3)s2)CC1` the Potency was “inactive”. `NC(=O)C1CCN(c2nccc(-c3ccc4c(c3)OCCCO4)n2)CC1` was tested, and the Potency was “inactive”. For `N#Cc1ccccc1-c1csc(N2CCC(C(N)=O)CC2)n1`, the Potency was “inactive”. `NC(=O)C1CCN(c2ncc(-c3ccc(Cl)cc3)s2)CC1` was tested, and the Potency was 10.1 µM (active). With `CN(C)c1cccc(-c2cnc(N3CCC(C(N)=O)CC3)nc2)c1` the Potency was 11.3 µM (active). `COc1ccc(-c2csc(N3CCC(C(N)=O)CC3)n2)cc1OC` was tested, and the Potency was “inactive”. For `CC(C)Oc1cccc(-c2ccnc(N3CCC(C(N)=O)CC3)n2)c1`, the Potency was 10.1 µM (active). `O=C(c1ccco1)N1CCN(c2nc(-c3ccc(Br)cc3)cs2)CC1` was tested, and the Potency was “inactive”. For `NC(=O)C1CCN(c2nc(-c3cccc(Br)c3)cs2)CC1`, the Potency was 31.8 µM (active). In the case of `CN(C)c1ccc(-c2csc(N3CCC(C(N)=O)CC3)n2)cc1`, the Potency was “inactive”. In the case of `CN(C)c1cccc(-c2ncnc(N3CCC(C(N)=O)CC3)n2)c1`, the Potency was “inactive”. In the case of `NC(=O)C1CCN(c2ncc(-c3ccc4c(c3)OCCCO4)s2)CC1`, the Potency was 2.84 µM (active). `NC(=O)C1CCN(c2ncc(-c3ccc4c(c3)OC(F)(F)O4)s2)CC1` was tested, and the Potency was 16 µM (active). For `O=C(C1CCN(c2nc(-c3ccc(Br)cc3)cs2)CC1)N1CCNCC1`, the Potency was “inactive”. For `NC(=O)C1CCN(c2ncc(Br)cn2)CC1`, the Potency was “inactive”. `COc1ccccc1-c1csc(N2CCC(C(N)=O)CC2)n1` was tested, and the Potency was “inactive”. For `CC(=O)C1CCN(c2ncc(-c3cccc(N(C)C)c3)s2)CC1`, the Potency was 5.05 µM (active). `Brc1ccc(-c2csc(N3CCC(c4nn[nH]n4)CC3)n2)cc1` was tested, and the Potency was 16 µM (active). `CC(=O)Nc1ccc(-c2csc(N3CCC(C(N)=O)CC3)n2)cc1` was tested, and the Potency was “inactive”. For `NC(=O)C1CCN(c2ncc(-c3ccc4c(c3)OCO4)s2)CC1`, the Potency was 3.18 µM (active). With `Cc1ccc(-c2cnc(N3CCC(C(N)=O)CC3)s2)cc1` the Potency was 5.05 µM (active). For `COc1cc(-c2csc(N3CCC(C(N)=O)CC3)n2)cc(OC)c1OC`, the Potency was “inactive”. In the case of `Cc1ccc(-c2nnc(N3CCC(C(N)=O)CC3)s2)cc1`, the Potency was 16 µM (active). For `COc1ccc(-c2cnc(N3CCC(C(N)=O)CC3)s2)cc1OC`, the Potency was “inactive”. For `O=C(Nc1ccccc1)C1CCN(c2ncc(-c3ccc4c(c3)OCCCO4)s2)CC1`, the Potency was 4.01 µM (active). With `CCOC(=O)C1CCN(c2ncc(-c3ccc4c(c3)OCCCO4)s2)CC1` the Potency was 8 µM (active). In the case of `NC(=O)C1CCN(c2nc(-c3ccc(C(F)(F)F)cc3)cs2)CC1`, the Potency was 20.1 µM (active). With `NC(=O)C1CCN(c2nccc(-c3ccc(Br)cc3)n2)CC1` the Potency was 25.3 µM (active). In the case of `CN(C)c1cccc(-c2cnc(N3CCC(C(N)=O)CC3)s2)c1`, the Potency was 0.635 µM (active). In the case of `Brc1ccc(-c2csc(N3CCNCC3)n2)cc1`, the Potency was “inactive”. In the case of `CN(C)c1cccc(-c2cnc(N3CCC(c4ncc[nH]4)CC3)s2)c1`, the Potency was 20.1 µM (active). With `CC(C)Oc1cccc(-c2cnc(N3CCC(C(N)=O)CC3)s2)c1` the Potency was 0.8 µM (active). `NC(=O)C1CCN(c2nccc(Cl)n2)CC1` was tested, and the Potency was “inactive”.

Source: PubChem BioAssay AID488838 (National Center for Advancing Translational Sciences (NCATS), 2010)
